{"source": "PubChem BioAssay (EPA / NIEHS)", "note": "Calls of active or inactive are those of the source. How the source made its calls: active means hit-call score of the fitted dose curve at least 0.9, where 1 is the maximum; inactive means score below 0.9.", "data": [{"assay": "CEETOX_H295R_OHPROG: CeeTox H295R High-throughput Steroidogenesis Assay for OH-Progesterone (OHPROG) (AID 2283435)", "settings": "actives raise or lower the signal", "in_short": "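HPLC-MS/MS quantification of 17alpha-hydroxyprogesterone secreted by H295R cells after 48 h chemical exposure, following 48 h 10 uM forskolin prestimulation. Gain or loss of signal fitted relative to DMSO. Viability checked by MTT in the same wells.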", "values": [{"smiles": "Nc1ccc2c(c1)C(=O)c1ccccc1C2=O", "AC50": "7.84 µM (active)"}, {"smiles": "C[C@]12C=CC(=O)C=C1CC[C@@H]1[C@@H]2C(=O)C[C@@]2(C)[C@H]1CC[C@]2(O)C(=O)CO", "outcome": "inactive"}, {"smiles": "Cc1cc(NC(=O)C(=O)O)cc(C)c1Oc1ccc(O)c2c1CCC2", "AC50": "35 µM (active)"}, {"smiles": "Cc1nc(-c2ccc3c(c2)CCN(CCC2CCC(NC(=O)/C=C/c4ccc(F)cc4)CC2)CC3)no1", "note": "(configuration not stated)", "AC50": "0.224 µM (active)"}, {"smiles": "Cc1cccc(Nc2cc(Cl)nc(SCC(=O)O)n2)c1C", "AC50": "8.61 µM (active)"}, {"smiles": "C=CCc1ccc(O)c(OC)c1", "outcome": "inactive"}, {"smiles": "Nc1ccc(S(=O)(=O)c2ccc(N)cc2)cc1", "AC50": "30.5 µM (active)"}, {"smiles": "CC1(C)CC(N=C=O)CC(C)(CN=C=O)C1", "note": "(configuration not stated)", "outcome": "inactive"}, {"smiles": "Nc1ccccc1N", "outcome": "inactive"}, {"smiles": "Cc1nc(C)nc(N2C[C@@H](C)N(c3ccnc([C@@H](C)O)n3)[C@@H](C)C2)n1", "outcome": "inactive"}, {"smiles": "COc1ccc(C)cc1N", "AC50": "19.3 µM (active)"}, {"smiles": "COc1ccc(S(=O)(=O)N2C(=O)[C@@](c3ccccc3OC)(N3C[C@H](O)C[C@H]3C(=O)N(C)C)c3cc(Cl)ccc32)c(OC)c1", "AC50": "5.43 µM (active)"}, {"smiles": "Cc1c(C(=O)O)c(O)cc2c1C(=O)c1c(O)c([C@@H]3O[C@H](CO)[C@@H](O)[C@H](O)[C@H]3O)c(O)c(O)c1C2=O", "outcome": "inactive"}, {"smiles": "CN1CCN(Cc2cc(-c3ccc4[nH]c(=O)oc4c3)co2)[C@@H](c2ccc(F)cc2)C1", "AC50": "4.56 µM (active)"}, {"smiles": "c1cc(-c2ccncc2)ccn1", "outcome": "inactive"}, {"smiles": "CC=Cc1ccc(O)c(OC)c1", "outcome": "inactive"}, {"smiles": "CCOc1ccc2c(c1)C(C)=CC(C)(C)N2", "AC50": "2.44 µM (active)"}, {"smiles": "NC(=O)Cn1c(=O)cc(CCN2CCN(c3nccc4sccc34)CC2)c2ccc(F)cc21", "AC50": "7.83 µM (active)"}, {"smiles": "Oc1ccc2c(c1)OC[C@@H](N1CCC(O)(c3ccc(F)cc3)CC1)[C@H]2O", "outcome": "inactive"}, {"smiles": "COc1ccc2c(c1)c(CC(=O)O)c(C)n2C(=O)c1ccc(Cl)cc1", "outcome": "inactive"}, {"smiles": "COC(=O)c1ccc(O)cc1", "AC50": "45 µM (active)"}]}, {"assay": "CEETOX_H295R_ANDR: CeeTox H295R High-throughput Steroidogenesis Assay for Androstenedione (ANDR) (AID 2283436)", "settings": "actives raise or lower the signal", "in_short": "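48 h chemical exposure, H295R cells, DMEM/F12 + ITS+ and Nu-Serum. Medium androstenedione: MTBE extraction, C18 reverse-phase HPLC, ESI+ MS/MS. Fit bidirectional vs DMSO; MTT viability in same wells.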", "values": [{"smiles": "Cc1nc(-c2ccc3c(c2)CCN(CCC2CCC(NC(=O)/C=C/c4ccc(F)cc4)CC2)CC3)no1", "note": "(configuration not stated)", "AC50": "0.365 µM (active)"}, {"smiles": "Cc1cccc(Nc2cc(Cl)nc(SCC(=O)O)n2)c1C", "outcome": "inactive"}, {"smiles": "COc1ccc(C)cc1N", "outcome": "inactive"}, {"smiles": "COc1ccc(S(=O)(=O)N2C(=O)[C@@](c3ccccc3OC)(N3C[C@H](O)C[C@H]3C(=O)N(C)C)c3cc(Cl)ccc32)c(OC)c1", "outcome": "inactive"}, {"smiles": "CCOc1ccc2c(c1)C(C)=CC(C)(C)N2", "AC50": "36.4 µM (active)"}, {"smiles": "COc1ccc2c(c1)c(CC(=O)O)c(C)n2C(=O)c1ccc(Cl)cc1", "outcome": "inactive"}]}, {"assay": "CEETOX_H295R_CORTIC: CeeTox H295R High-throughput Steroidogenesis Assay for Corticosterone (CORTIC) (AID 2283437);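 further: corticosterone secreted into medium quantified by mass spectrometry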", "settings": "actives raise or lower the signal", "in_short": "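48 h forskolin (10 uM) prestim, then 48 h chemical exposure, final DMSO 0.1%. Readout: corticosterone in medium by LC-MS/MS after MTBE extraction. Gain/loss fit vs DMSO; MTT viability in same wells.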", "values": [{"smiles": "Nc1ccc2c(c1)C(=O)c1ccccc1C2=O", "AC50": "4.17 µM (active)"}, {"smiles": "Cc1cc(NC(=O)C(=O)O)cc(C)c1Oc1ccc(O)c2c1CCC2", "AC50": "34.1 µM (active)"}, {"smiles": "Cc1nc(-c2ccc3c(c2)CCN(CCC2CCC(NC(=O)/C=C/c4ccc(F)cc4)CC2)CC3)no1", "note": "(configuration not stated)", "outcome": "inactive"}, {"smiles": "Cc1cccc(Nc2cc(Cl)nc(SCC(=O)O)n2)c1C", "outcome": "inactive"}, {"smiles": "Nc1ccccc1N", "outcome": "inactive"}, {"smiles": "Cc1nc(C)nc(N2C[C@@H](C)N(c3ccnc([C@@H](C)O)n3)[C@@H](C)C2)n1", "outcome": "inactive"}, {"smiles": "COc1ccc(C)cc1N", "AC50": "74.3 µM (active)"}, {"smiles": "COc1ccc(S(=O)(=O)N2C(=O)[C@@](c3ccccc3OC)(N3C[C@H](O)C[C@H]3C(=O)N(C)C)c3cc(Cl)ccc32)c(OC)c1", "outcome": "inactive"}, {"smiles": "Cc1c(C(=O)O)c(O)cc2c1C(=O)c1c(O)c([C@@H]3O[C@H](CO)[C@@H](O)[C@H](O)[C@H]3O)c(O)c(O)c1C2=O", "outcome": "inactive"}, {"smiles": "CN1CCN(Cc2cc(-c3ccc4[nH]c(=O)oc4c3)co2)[C@@H](c2ccc(F)cc2)C1", "outcome": "inactive"}, {"smiles": "c1cc(-c2ccncc2)ccn1", "outcome": "inactive"}, {"smiles": "NC(=O)Cn1c(=O)cc(CCN2CCN(c3nccc4sccc34)CC2)c2ccc(F)cc21", "AC50": "4.46 µM (active)"}, {"smiles": "Oc1ccc2c(c1)OC[C@@H](N1CCC(O)(c3ccc(F)cc3)CC1)[C@H]2O", "outcome": "inactive"}, {"smiles": "COc1ccc2c(c1)c(CC(=O)O)c(C)n2C(=O)c1ccc(Cl)cc1", "outcome": "inactive"}, {"smiles": "COC(=O)c1ccc(O)cc1", "outcome": "inactive"}]}, {"assay": "CEETOX_H295R_CORTISOL: CeeTox H295R High-throughput Steroidogenesis Assay for Cortisol (AID 2283438)", "settings": "actives raise or lower the signal", "in_short": "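Read-out: cortisol in culture medium by reverse-phase C18 HPLC with ESI-positive tandem MS, after MTBE liquid-liquid extraction. Cells: human adrenal H295R, forskolin-primed (10 uM, 48 h) before 48 h chemical exposure in 0.1% DMSO.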", "values": [{"smiles": "Nc1ccc2c(c1)C(=O)c1ccccc1C2=O", "outcome": "inactive"}, {"smiles": "Cc1cc(NC(=O)C(=O)O)cc(C)c1Oc1ccc(O)c2c1CCC2", "outcome": "inactive"}, {"smiles": "Cc1nc(-c2ccc3c(c2)CCN(CCC2CCC(NC(=O)/C=C/c4ccc(F)cc4)CC2)CC3)no1", "note": "(configuration not stated)", "outcome": "inactive"}, {"smiles": "Cc1cccc(Nc2cc(Cl)nc(SCC(=O)O)n2)c1C", "outcome": "inactive"}, {"smiles": "Nc1ccccc1N", "outcome": "inactive"}, {"smiles": "Cc1nc(C)nc(N2C[C@@H](C)N(c3ccnc([C@@H](C)O)n3)[C@@H](C)C2)n1", "outcome": "inactive"}, {"smiles": "COc1ccc(C)cc1N", "AC50": "36.7 µM (active)"}, {"smiles": "COc1ccc(S(=O)(=O)N2C(=O)[C@@](c3ccccc3OC)(N3C[C@H](O)C[C@H]3C(=O)N(C)C)c3cc(Cl)ccc32)c(OC)c1", "outcome": "inactive"}, {"smiles": "Cc1c(C(=O)O)c(O)cc2c1C(=O)c1c(O)c([C@@H]3O[C@H](CO)[C@@H](O)[C@H](O)[C@H]3O)c(O)c(O)c1C2=O", "outcome": "inactive"}, {"smiles": "CN1CCN(Cc2cc(-c3ccc4[nH]c(=O)oc4c3)co2)[C@@H](c2ccc(F)cc2)C1", "outcome": "inactive"}, {"smiles": "c1cc(-c2ccncc2)ccn1", "outcome": "inactive"}, {"smiles": "NC(=O)Cn1c(=O)cc(CCN2CCN(c3nccc4sccc34)CC2)c2ccc(F)cc21", "AC50": "25 µM (active)"}, {"smiles": "Oc1ccc2c(c1)OC[C@@H](N1CCC(O)(c3ccc(F)cc3)CC1)[C@H]2O", "outcome": "inactive"}, {"smiles": "COc1ccc2c(c1)c(CC(=O)O)c(C)n2C(=O)c1ccc(Cl)cc1", "outcome": "inactive"}, {"smiles": "COC(=O)c1ccc(O)cc1", "outcome": "inactive"}]}]}
